The values that follow come from PubChem BioAssay (NCATS).

Records with an inconclusive call do not appear. Calls of active or inactive are those of the source. Unless noted, calls come from the whole dose curve; as a rule, active = well fitted curve in the direction sought with a large enough effect; inconclusive = small, poorly fitted or top-dose-only effect, or another doubt; inactive = no such curve, though single readings can be large; an effect the other way counts as inactive or inconclusive.

Assay [1] can be described thus: P-glycoprotein substrates identified in KB-3-1 adenocarcinoma cell line, qHTS therapeutic library screen (AID 1346986). Note: nearly all actives have a fitted effect of over 60% in size.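 Note: potency is the fitted concentration of half-maximal effect; potency is for cytotoxicity meaning loss of cell viability.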 The method, boiled down:
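In 1536-well format, 500 cells/well received pinned compound titrations and were incubated 72 h, 5% CO2. Viability was read by CellTiter-Glo; cytotoxic if AC50 < 10 uM and efficacy >50%.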
Background: qHTS replaces the single test concentration by a dilution series.

The nature of assay [2]: P-glycoprotein substrates identified in KB-8-5-11 adenocarcinoma cell line, qHTS therapeutic library screen (AID 1346987). Note: nearly all actives have a fitted effect of over 65% in size. Note: potency is the fitted concentration of half-maximal effect. Put shortly:
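Luminescence from CellTiter-Glo, read 5 min after addition, quantified survival of KB-8-5-11 (P-gp-overexpressing) cells exposed to compounds for 72 h. AC50 was derived from concentration-response curves.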

A short description of assay [3]: Primary qHTS for small molecule stabilizers of the endoplasmic reticulum resident proteome: Secreted ER Calcium Modulated Protein (SERCaMP) assay (AID 1508630). Note: % is set by controls: 0 for no effect and ±100 for the full control effect. Put shortly: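 The SH-SY5Y reporter protocol was run at 3 concentrations up to 38.3 uM (primary) or 11 concentrations (follow-up): 16 h compound, 100 nM thapsigargin for 4 h, then extracellular luciferase luminescence.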

Assay [4] in a line: Primary qHTS for inhibitors of nuclear receptor binding SET domain protein 2 (NSD2) in an isogenic RCH-ACV NSD2 p.E1099K mutant (9B) (AID 1645876). Note: nearly all actives have a fitted effect of over 70% in size. Note: potency is the fitted concentration of half-maximal effect.
Assay [5] in a line: Primary qHTS for inhibitors of nuclear receptor binding SET domain protein 2 (NSD2) in an RCH-ACV wild type WT cells (2C) (AID 1645877). Note: nearly all actives have a fitted effect of over 70% in size. Note: potency is the fitted concentration of half-maximal effect.
Assay [6] deals with Glutathione peroxidase 1 (Homo sapiens) (UniProt P07203). Kind of assay: Primary qHTS Assay for Inhibitors of Recombinant Selenoprotein Glutathione Peroxidase 1 (GPX1) (AID 1845191). For activity, negative = inhibition: % is set by controls: 0 for no effect and ±100 for the full control effect. Note: nearly all actives have a fitted effect of over 65% in size. Note: potency is the fitted concentration of half-maximal effect. The method, boiled down: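 GR-coupled readout: NADPH consumption tracked by fluorescence, ex 340/em 450 nm, at t=0 and after 15 min at RT. Final mix 10 nM GPX1, 1 mM GSH, 0.5 mM CHP, 0.5 mM NADPH, 100 nM GR, 0.01% BSA, following 30 min enzyme–compound preincubation.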

Assay [7] can be described thus: qHTS drug screen for cell cycle checkpoint inhibitors in PARPi-resistant BRCA-mutant ovarian cancer cell lines. (AID 1963452; calls by dose curve). The conditions noted are these: PEO1/OlaR viability, CellTiter-Glo luminescence, 96 h, stronger effect = lower value. Put shortly:
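PEO1, PEO4 and PEO1/OlaR ovarian cancer cells, 600 per well, exposed 96 h at 37C to a dilution series. Viability read by CellTiter-Glo luminescence, normalized to DMSO and empty wells; activity summarized as Z-AUC.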

Assay [8] addresses Calcium and integrin-binding protein 1 (Homo sapiens) (UniProt Q99828). Description: Primary qHTS for Identification of Calcium Integrin Binding Protein 1 (CIB1) Competitor (AID 1508620). Note: top concentration of the series differs between compounds; % is set by controls: 0 for no effect and ±100 for the full control effect. Put shortly: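 Fluorescence polarization competition: GST-tagged CIB1 (1 uM final) preincubated with compound 15 min at room temperature, then FITC-labelled alphaIIb peptide (100 nM final) added. After 15 min at room temperature, polarization read at Ex 480/Em 540.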

Assay [9] in a line: qHTS to identify inhibitors of the type 1 interferon - major histocompatibility complex class I in skeletal muscle: primary screen against the NCATS Mechanism Interrogation Plate v5.0 (MIPE) Libary (AID 1347411).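 Note: plate controls were vehicle for no effect and reference inhibitor for full effect; nearly all actives have a fitted effect of over 65% in size.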 The method, boiled down: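 Seed engineered human myoblasts (HLA-B HiBit) in medium without dexamethasone containing 4 ng/ml IFN-beta; after 1 hr add compound titrations (top 46 uM final). Incubate 24 hrs at 37 C, lyse 10 min with HiBiT reagent, read luminescence.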

The target of assay [10] is Phospholipid hydroperoxide glutathione peroxidase GPX4 (Homo sapiens) (UniProt P36969). Kind of assay: Primary qHTS Assay for Inhibitors of Recombinant Selenoprotein Glutathione Peroxidase 4 (GPX4) (AID 1845192). Note: % is set by controls: 0 for no effect and ±100 for the full control effect; nearly all actives have a fitted effect of over 65% in size. Conditions: outcome: dose series up to 50 µM unless noted. Put shortly:
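Steps: GPX4 plus compound, 30 min RT; add GR/GSH/NADPH master mix; start with cumene hydroperoxide; read 340/450 nm fluorescence at 0 and 15 min. Finals were 200 nM GPX4, 1 mM GSH, 0.5 mM CHP, 0.5 mM NADPH, 100 nM GR.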

The target of assay [11] is N-terminal Xaa-Pro-Lys N-methyltransferase 1 (Homo sapiens) (UniProt Q9BV86). Description: Confirmatory qHTS for Inhibitors of N-terminal methyltransferase 1 (NTMT1): MTaseGlo Assay (AID 1645874). The method, boiled down: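 SPKRIA peptide at 1 uM was methylated by 125 nM NTMT1 using 100 uM SAM over 30 min at room temperature, following a 15 min compound preincubation. Product SAH was detected luminescently.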

Assay [12] has as its target Catechol O-methyltransferase (Homo sapiens) (UniProt P21964). Description: Confirmatory Screen for Target Class Profiling of Small Molecule Inhibitors of Methyltransferases (AID 1745852; calls by dose curve; note: potency is the fitted concentration of half-maximal effect; for activity change, negative = inhibition: % is set by controls: 0 for no effect and ±100 for the full control effect). The conditions noted are these: MTase-Glo luminescence, SAH detection, recombinant enzyme; measured here: COMT max response; stronger effect = lower value.
The target in assay [13] is Guanidinoacetate N-methyltransferase (Homo sapiens) (UniProt Q14353). The assay is described as above. The conditions noted are these: activity change, negative = inhibition: at 57.3 µM (top of the series) unless noted.
Assay [14] deals with Nicotinamide N-methyltransferase (Homo sapiens) (UniProt P40261). The assay is described as above. Conditions: MTase-Glo luminescence, SAH detection, recombinant enzyme; measured here: NNMT max response; stronger effect = lower value.
Assay [15] has as its target Phenylethanolamine N-methyltransferase (Homo sapiens) (UniProt P11086). Described as above. The conditions noted are these: MTase-Glo luminescence, SAH detection, recombinant enzyme; measured here: PNMT max response; stronger effect = lower value.
Assay [16] has as its target Cytochrome P450 2C9 (Homo sapiens) (UniProt P11712). Description: Cytochrome P450 family 2 subfamily C member 9 (CYP2C9) small molecule antagonists: luciferase biochemical (cell-free) qHTS assay (AID 1645842; active = well fitted curve in the direction sought with a large enough effect in the repeat runs; an effect the other way counts as inactive or inconclusive; note: % is set by controls: 0 for no effect and ±100 for the full control effect; nearly all actives have a fitted effect of over 55% in size). The method, boiled down: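 P450-Glo CYP2C9 system: proluciferin substrate with enzyme in mix containing 0.4% BSA, 10 min at room temperature, then NADPH regeneration solution added and incubated 1 h at 37C. Detection reagent stopped reaction; luminescence read after 20 min as RLU.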

Setting [17] is: measured here: PEO1 parental Z-AUC.

Chain of Catechol O-methyltransferase (Homo sapiens) (P21964 whole entry, looked up): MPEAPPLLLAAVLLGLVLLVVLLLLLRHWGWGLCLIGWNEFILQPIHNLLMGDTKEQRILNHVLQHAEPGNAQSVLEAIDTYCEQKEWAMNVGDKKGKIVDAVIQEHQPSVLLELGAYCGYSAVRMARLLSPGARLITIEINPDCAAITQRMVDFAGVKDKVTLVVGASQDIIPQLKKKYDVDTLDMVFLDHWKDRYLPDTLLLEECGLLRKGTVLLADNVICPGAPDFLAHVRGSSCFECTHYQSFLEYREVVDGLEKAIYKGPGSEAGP
Chain of Nicotinamide N-methyltransferase (Homo sapiens) (P40261 whole entry, looked up): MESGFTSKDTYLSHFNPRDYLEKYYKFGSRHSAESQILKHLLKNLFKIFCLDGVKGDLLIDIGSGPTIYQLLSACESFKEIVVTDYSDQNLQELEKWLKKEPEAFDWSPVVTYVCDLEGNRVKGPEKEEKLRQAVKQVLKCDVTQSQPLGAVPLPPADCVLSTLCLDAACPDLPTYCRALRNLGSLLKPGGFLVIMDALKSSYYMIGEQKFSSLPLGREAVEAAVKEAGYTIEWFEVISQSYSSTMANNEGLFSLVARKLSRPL
Chain of Glutathione peroxidase 1 (Homo sapiens) (P07203 whole entry, looked up): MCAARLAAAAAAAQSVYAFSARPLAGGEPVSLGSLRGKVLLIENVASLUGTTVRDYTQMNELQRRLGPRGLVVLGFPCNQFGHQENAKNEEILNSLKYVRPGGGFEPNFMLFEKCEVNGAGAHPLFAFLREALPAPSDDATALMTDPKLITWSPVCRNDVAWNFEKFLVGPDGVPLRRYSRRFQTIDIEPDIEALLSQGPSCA
Chain of Phenylethanolamine N-methyltransferase (Homo sapiens) (P11086 whole entry, looked up): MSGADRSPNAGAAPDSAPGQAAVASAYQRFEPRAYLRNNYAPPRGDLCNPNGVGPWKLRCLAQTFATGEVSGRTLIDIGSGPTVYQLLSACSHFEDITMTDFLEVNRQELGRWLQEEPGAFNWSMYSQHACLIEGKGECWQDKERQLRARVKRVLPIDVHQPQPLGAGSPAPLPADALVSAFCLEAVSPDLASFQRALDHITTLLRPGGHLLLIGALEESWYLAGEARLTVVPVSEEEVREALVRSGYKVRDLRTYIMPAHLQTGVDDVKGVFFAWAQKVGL
Chain of Calcium and integrin-binding protein 1 (Homo sapiens) (Q99828 whole entry, looked up): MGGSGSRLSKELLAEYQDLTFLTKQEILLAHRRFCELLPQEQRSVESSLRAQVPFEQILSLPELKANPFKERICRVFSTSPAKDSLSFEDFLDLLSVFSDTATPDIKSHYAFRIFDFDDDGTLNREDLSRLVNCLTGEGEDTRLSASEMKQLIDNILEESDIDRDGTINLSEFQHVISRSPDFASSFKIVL
Chain of Phospholipid hydroperoxide glutathione peroxidase GPX4 (Homo sapiens) (P36969 whole entry, looked up): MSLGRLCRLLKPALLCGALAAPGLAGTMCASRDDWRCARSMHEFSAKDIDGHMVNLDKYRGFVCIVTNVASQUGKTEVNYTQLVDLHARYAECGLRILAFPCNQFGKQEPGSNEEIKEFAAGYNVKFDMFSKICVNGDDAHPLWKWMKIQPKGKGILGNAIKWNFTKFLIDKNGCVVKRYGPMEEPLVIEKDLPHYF
Chain of Cytochrome P450 2C9 (Homo sapiens) (P11712 whole entry, looked up): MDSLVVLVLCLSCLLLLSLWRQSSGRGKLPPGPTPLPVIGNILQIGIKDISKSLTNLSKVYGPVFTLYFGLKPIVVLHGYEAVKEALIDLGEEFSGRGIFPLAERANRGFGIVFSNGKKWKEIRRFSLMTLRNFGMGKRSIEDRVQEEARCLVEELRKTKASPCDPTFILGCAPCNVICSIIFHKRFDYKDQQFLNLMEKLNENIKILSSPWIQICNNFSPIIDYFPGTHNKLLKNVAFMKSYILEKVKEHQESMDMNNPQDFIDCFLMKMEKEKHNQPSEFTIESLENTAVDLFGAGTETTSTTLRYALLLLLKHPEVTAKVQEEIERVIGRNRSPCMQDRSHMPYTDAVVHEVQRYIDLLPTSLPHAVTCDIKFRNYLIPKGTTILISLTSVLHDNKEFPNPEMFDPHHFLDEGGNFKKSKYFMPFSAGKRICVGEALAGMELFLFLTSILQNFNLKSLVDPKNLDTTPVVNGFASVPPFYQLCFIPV
Chain of N-terminal Xaa-Pro-Lys N-methyltransferase 1 (Homo sapiens) (Q9BV86 whole entry, looked up): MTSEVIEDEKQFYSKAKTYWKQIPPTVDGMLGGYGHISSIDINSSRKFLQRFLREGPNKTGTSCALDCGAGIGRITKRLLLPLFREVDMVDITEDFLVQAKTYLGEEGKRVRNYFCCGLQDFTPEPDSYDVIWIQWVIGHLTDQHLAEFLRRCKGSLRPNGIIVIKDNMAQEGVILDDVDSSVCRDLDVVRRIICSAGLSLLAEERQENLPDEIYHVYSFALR

In the case of `Cc1cc(I)ccc1Nc1c(C(=O)NOCC2CC2)cc(F)c(F)c1F`, the Potency in assay [1] was 23.1 µM (active); in assay [2] it was 18.4 µM (active); in assay [4] it was 8.33 µM (active); in [5], 7.42 µM (active). Also, the Potency entry in assay [3] and in assay [6] was “inactive” throughout. The Z-AUC in assay [7] was 0.467 (inactive); in assay [7] (setting [17]), 0.0632; in [7] (measured here: PEO4 Z-AUC), 0.231.

In the case of `Cc1cn(C2OC(CO)C(O)C2F)c(=O)[nH]c1=O` (stereo not drawn), the Potency entry in assay [1], in [2], in assay [4] and in assay [5] was “inactive” in each case.

Regarding `C[C@@]1(F)[C@H](O)[C@@H](CO)O[C@H]1n1ccc(N)nc1=O`, the Potency result in assay [1], in [2], in [4] and in assay [5] was “inactive” in each case.

In the case of `[2H]C([2H])([2H])C(OC(=O)[C@H](C)N[P@](=O)(OC[C@H]1O[C@@H](n2ccc(=O)[nH]c2=O)[C@](C)(F)[C@@H]1O)Oc1ccccc1)C([2H])([2H])[2H]`, the Potency result in assay [1], in assay [2], in assay [4] and in assay [5] was “inactive” in each case.

In the case of `Cc1ccc(NS(=O)(=O)c2cc3c(cc2NCCO)NC(=O)CC3)cc1C`, the Potency entry in [1], in assay [2], in assay [4] and in [6] was “inactive” throughout. In [8], the outcome was “inactive”.

`CCOC(=O)c1cc2ccc(O)cc2oc1=O`: the Potency entry in assay [1], in assay [2], in [4] and in assay [5] was “inactive” each time.

Take `CN(C)Cc1cccc(N=C(c2ccccc2)c2c(O)[nH]c3cc(C(N)=O)ccc23)c1`: the Potency entry in [1], in [2], in assay [9], in assay [5], in assay [6] and in assay [10] was “inactive” in each case. Moreover, the Potency in [4] was 16.4 µM (active). Also, the Z-AUC is 0.325 (inactive) in [7], 0.627 in [7] (setting [17]) and -0.143 in [7] (measured here: PEO4 Z-AUC).

For the compound `O=C(NOCCO)c1cc(CN2OCCCC2=O)c(F)c(F)c1Nc1ccc(I)cc1F`, the Potency entry in assay [1], in assay [2], in assay [9], in assay [4] and in assay [6] was “inactive” throughout.

For the compound `Cc1nc(CN(C)c2ncnc3ccc(-c4ccc5c(c4)OCO5)cc23)cs1`, the Potency in [1] was 16.4 µM (active); in assay [2], 20.6 µM (active); in assay [11] it was 4.26 µM (active); in [4], 8.2 µM (active); in assay [13], 19.2 µM (active). Moreover, the outcome in assay [8] is “inactive”. In addition, the activity in assay [12] is -89.6%; in assay [14], -80.4%; in assay [15], -90.3%. Besides, the Potency result in assay [6] is “inactive”.

`Cc1[nH]c(/C=C2\C(=O)Nc3ccccc32)c(C)c1CCC(=O)O`: the Potency entry in assay [1], in assay [2], in [16], in assay [4], in [5] and in assay [6] was “inactive” throughout.

With `CC(C)n1cc(-c2ccc(Oc3ccccc3)cc2)c2c(N)ncnc21`, the Potency was 14.6 µM (active) in assay [1], 9.2 µM (active) in assay [2], 1.64 µM (active) in assay [4] and 2.06 µM (active) in assay [5]. Also, the outcome in [8] is “inactive”. Further, the activity in [12] was -15%; in assay [14] it was -34.7%; in assay [15] it was -60.7%. Further, the activity change, negative = inhibition in assay [13] is -8.59%. The Potency entry in [6] is “inactive”.

Regarding `Cc1cncc2cccc(S(=O)(=O)N3CCCNC[C@@H]3C)c12`, the Potency was 6.51 µM (active) in assay [1], 1.64 µM (active) in assay [2], 13 µM (active) in assay [4] and 3.66 µM (active) in assay [5]. Further, the Potency result in [6] was “inactive”.

Regarding `C/C(=C1/C(=O)Nc2ccc(NC(N)=O)cc21)c1ccc[nH]1`, the Potency is 4.61 µM (active) in assay [1], 4.61 µM (active) in [2], 1.64 µM (active) in assay [4] and 1.84 µM (active) in assay [5]. Also, in [6], the Potency entry is “inactive”.

Regarding `CCCCCC1CC1CC1CC1CCCCCCCC(=O)O` (stereo not drawn), the Potency result in assay [1], in [2], in [4], in assay [5] and in assay [6] was “inactive” throughout.

With `O=C(Nc1cccc(Nc2cc(Nc3cccc(C(F)(F)F)c3)ncn2)c1)C1CC1`, the Potency in [1] is 0.92 µM (active); in assay [2], 0.92 µM (active); in assay [4], 0.731 µM (active); in assay [5] it was 0.92 µM (active); in [13], 21.5 µM (active). In addition, the activity in assay [12] is -58%; in assay [14] it was -68.1%; in assay [15], -61.4%. Moreover, in assay [6], the Potency entry was “inactive”.

For `CC(C)CN(CC(=O)N(CCCN1CCCC1=O)CC(N)=O)C(=O)CNCCc1ccccc1F`, the Potency result in assay [1], in assay [2], in [4], in assay [5] and in [6] was “inactive” throughout.

`CC(Sc1nc2c(cnn2-c2cccc(Cl)c2)c(=O)[nH]1)C(N)=O` (stereo not drawn): the Potency entry in assay [1], in [2], in [4], in assay [5] and in assay [6] was “inactive” throughout.

Regarding `COc1ccc2cc1Oc1ccc(cc1)CC1c3cc(c(OC)cc3CCN1C)Oc1c(OC)c(OC)c(OC)c3c1C(C2)N(C)CC3` (stereo not drawn), the Potency result in [1], in assay [2], in assay [4], in assay [5] and in [6] was “inactive” each time.

In the case of `CSC(Cc1ccc(Cl)cc1)C(=O)Nc1ccc(Cl)cc1C(=O)O` (stereo not drawn), the Potency result in assay [1], in assay [2], in [4], in assay [5] and in assay [6] was “inactive” in each case.

Turning to `O=C1c2ccccc2-c2nc3nnnn3nc21` (tested in a mixture with another compound), the Potency was 0.92 µM (active) in assay [1]; 0.92 µM (active) in assay [2]; 0.082 µM (active) in assay [4]; 0.184 µM (active) in assay [5]; 0.482 µM (active) in assay [13]; 16.1 µM (active) in assay [6]. Moreover, the activity was -95.2% in [12], -67.5% in assay [14] and -24.7% in assay [15].

With `O=C1OC(/C=C/c2ccccc2)=NC/1=C\c1cccnc1`, the Potency entry in assay [1], in assay [2], in assay [4], in assay [5] and in [6] was “inactive” throughout.

On to `CN(C)CCNC(=O)c1cccn2c(=O)c3cc4ccccc4cc3nc12`, for which the Potency in [1] was 1.19 µM (active); in [2], 1.19 µM (active); in [4] it was 0.668 µM (active); in assay [5], 0.668 µM (active). Further, the figures for the activity in assay [12], in assay [14] and in [15] were 3%, 3.48% and 3.82%, respectively. The activity change, negative = inhibition in assay [13] worked out at 0.968% [at 12.7 µM]. Besides, in assay [6], the activity, negative = inhibition was 2.53% [at 9.52 µM] (inactive).

`CS(=O)(=O)c1ccc([C@@H](C[C@H]2CCC(=O)C2)C(=O)Nc2cnccn2)cc1Cl`: the Potency result in assay [1], in [2], in [4], in assay [5] and in assay [6] was “inactive” throughout.
